# Measured values: the supplement of paper PMC4466140
# Assays:
# Test in all cases: SPOT peptide array binding signal intensity (averaged, normalized) (arbitrary units (background-subtracted, floor 0; scale differs between SH3 domains)); higher = stronger binding of the SH3 domain to the peptide
# AgAbp1 = molecular target: AgAbp1
# Method in brief: (§1)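 Peptides were synthetic 15-mers on cellulose membranes, with every cysteine replaced by serine. They were incubated overnight at 4°C with GST-SH3 domains from four yeast species at 10 μg/ml in TBS-based blocking buffer. Binding signal, the replicate-averaged normalized and background-subtracted spot intensity, is in arbitrary units that differ between domains.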
# AgBbc1 = molecular target: AgBbc1
# Method in brief: as §1
# AgBem1-D1 = molecular target: AgBem1-D1
# Method in brief: as §1
# AgBzz1-D1 = molecular target: AgBzz1-D1
# Method in brief: as §1
# AgBzz1-D2 = molecular target: AgBzz1-D2
# Method in brief: as §1
# AgCyk3 = molecular target: AgCyk3
# Method in brief: as §1
# AgFus1 = molecular target: AgFus1
# Method in brief: as §1
# AgHof1 = molecular target: AgHof1
# Method in brief: as §1
# AgHse1 = molecular target: AgHse1
# Method in brief: as §1
# AgLsb1 = molecular target: AgLsb1
# Method in brief: as §1
# AgLsb4 = molecular target: AgLsb4
# Method in brief: as §1
# AgMyo5 = molecular target: AgMyo5
# Method in brief: as §1
# AgNbp2 = molecular target: AgNbp2
# Method in brief: as §1
# AgRvs167 = molecular target: AgRvs167
# Method in brief: as §1
# AgSho1 = molecular target: AgSho1
# Method in brief: as §1
# AgSla1-D1-D2 = molecular target: AgSla1-D1-D2
# Method in brief: as §1
# AgSla1-D3 = molecular target: AgSla1-D3
# Method in brief: as §1
# CaAbp1-D1 = molecular target: CaAbp1-D1
# Method in brief: as §1
# CaAbp1-D2 = molecular target: CaAbp1-D2
# Method in brief: as §1
# CaBbc1 = molecular target: CaBbc1
# Method in brief: as §1
# CaBem1-D1 = molecular target: CaBem1-D1
# Method in brief: as §1
# CaBzz1-D1 = molecular target: CaBzz1-D1
# Method in brief: as §1
# CaBzz1-D2 = molecular target: CaBzz1-D2
# Method in brief: as §1
# CaCyk3 = molecular target: CaCyk3
# Method in brief: as §1
# CaFus1 = molecular target: CaFus1
# Method in brief: as §1
# CaHof1 = molecular target: CaHof1
# Method in brief: as §1
# CaHse1 = molecular target: CaHse1
# Method in brief: as §1
# CaLsb1 = molecular target: CaLsb1
# Method in brief: as §1
# CaLsb4 = molecular target: CaLsb4
# Method in brief: as §1
# CaMyo5 = molecular target: CaMyo5
# Method in brief: as §1
# CaNbp2 = molecular target: CaNbp2
# Method in brief: as §1
# CaRvs167 = molecular target: CaRvs167
# Method in brief: as §1
# CaRvs167-3 = molecular target: CaRvs167-3
# Method in brief: as §1
# CaSho1 = molecular target: CaSho1
# Method in brief: as §1
# CaSla1-D1-D2 = molecular target: CaSla1-D1-D2
# Method in brief: as §1
# CaSla1-D3 = molecular target: CaSla1-D3
# Method in brief: as §1
# ScAbp1 = molecular target: ScAbp1
# Method in brief: as §1
# ScBbc1 = molecular target: ScBbc1
# Method in brief: as §1
# ScBem1-D1 = molecular target: ScBem1-D1
# Method in brief: as §1
# ScBzz1-D1 = molecular target: ScBzz1-D1
# Method in brief: as §1
# ScBzz1-D2 = molecular target: ScBzz1-D2
# Method in brief: as §1
# ScCyk3 = molecular target: ScCyk3
# Method in brief: as §1
# ScFus1 = molecular target: ScFus1
# Method in brief: as §1
# ScHof1 = molecular target: ScHof1
# Method in brief: as §1
# ScHse1 = molecular target: ScHse1
# Method in brief: as §1
# ScLsb1 = molecular target: ScLsb1
# Method in brief: as §1
# ScLsb2 = molecular target: ScLsb2
# Method in brief: as §1
# ScLsb3 = molecular target: ScLsb3
# Method in brief: as §1
# ScLsb4 = molecular target: ScLsb4
# Method in brief: as §1
# ScMyo3 = molecular target: ScMyo3
# Method in brief: as §1
# ScMyo5 = molecular target: ScMyo5
# Method in brief: as §1
# ScNbp2 = molecular target: ScNbp2
# Method in brief: as §1
# ScPex13 = molecular target: ScPex13
# Method in brief: as §1
# ScRvs167 = molecular target: ScRvs167
# Method in brief: as §1
# ScSho1 = molecular target: ScSho1
# Method in brief: as §1
# ScSla1-D1-D2 = molecular target: ScSla1-D1-D2
# Method in brief: as §1
# ScSla1-D3 = molecular target: ScSla1-D3
# Method in brief: as §1
# SpAbp1-D1 = molecular target: SpAbp1-D1
# Method in brief: as §1
# SpBbc1 = molecular target: SpBbc1
# Method in brief: as §1
# SpBzz1-D1 = molecular target: SpBzz1-D1
# Method in brief: as §1
# SpBzz1-D2 = molecular target: SpBzz1-D2
# Method in brief: as §1
# SpCyk3 = molecular target: SpCyk3
# Method in brief: as §1
# SpHof1 = molecular target: SpHof1
# Method in brief: as §1
# SpHof1-2 = molecular target: SpHof1-2
# Method in brief: as §1
# SpHof1-3 = molecular target: SpHof1-3
# Method in brief: as §1
# SpHse1 = molecular target: SpHse1
# Method in brief: as §1
# SpLsb1 = molecular target: SpLsb1
# Method in brief: as §1
# SpLsb4 = molecular target: SpLsb4
# Method in brief: as §1
# SpMyo1 = molecular target: SpMyo1
# Method in brief: as §1
# SpNbp2 = molecular target: SpNbp2
# Method in brief: as §1
# SpPex13 = molecular target: SpPex13
# Method in brief: as §1
# SpRvs167 = molecular target: SpRvs167
# Method in brief: as §1
# SpSla1-D1-D2 = molecular target: SpSla1-D1-D2
# Method in brief: as §1
# SpSla1-D3 = molecular target: SpSla1-D3
# Method in brief: as §1
binder,measurement,setting,value
TPRLSLPRLPNKHHW,SPOT peptide array binding signal intensity,AgAbp1,88
same,SPOT peptide array binding signal intensity,AgBbc1,1.5
same,SPOT peptide array binding signal intensity,AgBem1-D1,≤ 0
same,SPOT peptide array binding signal intensity,AgBzz1-D1,12.5
same,SPOT peptide array binding signal intensity,AgBzz1-D2,23.5
same,SPOT peptide array binding signal intensity,AgCyk3,≤ 0
same,SPOT peptide array binding signal intensity,AgFus1,15.5
same,SPOT peptide array binding signal intensity,AgHof1,685
same,SPOT peptide array binding signal intensity,AgHse1,271
same,SPOT peptide array binding signal intensity,AgLsb1,1
same,SPOT peptide array binding signal intensity,AgLsb4,33.5
same,SPOT peptide array binding signal intensity,AgMyo5,≤ 0
same,SPOT peptide array binding signal intensity,AgNbp2,26
same,SPOT peptide array binding signal intensity,AgRvs167,2.67
same,SPOT peptide array binding signal intensity,AgSho1,274
same,SPOT peptide array binding signal intensity,AgSla1-D1-D2,7
same,SPOT peptide array binding signal intensity,AgSla1-D3,≤ 0
same,SPOT peptide array binding signal intensity,CaAbp1-D1,314
same,SPOT peptide array binding signal intensity,CaAbp1-D2,675
same,SPOT peptide array binding signal intensity,CaBbc1,30.2
same,SPOT peptide array binding signal intensity,CaBem1-D1,≤ 0
same,SPOT peptide array binding signal intensity,CaBzz1-D1,≤ 0
same,SPOT peptide array binding signal intensity,CaBzz1-D2,34.5
same,SPOT peptide array binding signal intensity,CaCyk3,≤ 0
same,SPOT peptide array binding signal intensity,CaFus1,50.5
same,SPOT peptide array binding signal intensity,CaHof1,1
same,SPOT peptide array binding signal intensity,CaHse1,73
same,SPOT peptide array binding signal intensity,CaLsb1,≤ 0
same,SPOT peptide array binding signal intensity,CaLsb4,70
same,SPOT peptide array binding signal intensity,CaMyo5,≤ 0
same,SPOT peptide array binding signal intensity,CaNbp2,116
same,SPOT peptide array binding signal intensity,CaRvs167,2.83
same,SPOT peptide array binding signal intensity,CaRvs167-3,4.75
same,SPOT peptide array binding signal intensity,CaSho1,89
same,SPOT peptide array binding signal intensity,CaSla1-D1-D2,256
same,SPOT peptide array binding signal intensity,CaSla1-D3,1.5
same,SPOT peptide array binding signal intensity,ScAbp1,0.5
same,SPOT peptide array binding signal intensity,ScBbc1,≤ 0
same,SPOT peptide array binding signal intensity,ScBem1-D1,2
same,SPOT peptide array binding signal intensity,ScBzz1-D1,≤ 0
same,SPOT peptide array binding signal intensity,ScBzz1-D2,16.5
same,SPOT peptide array binding signal intensity,ScCyk3,6
same,SPOT peptide array binding signal intensity,ScFus1,0.5
same,SPOT peptide array binding signal intensity,ScHof1,238
same,SPOT peptide array binding signal intensity,ScHse1,216
same,SPOT peptide array binding signal intensity,ScLsb1,8
same,SPOT peptide array binding signal intensity,ScLsb2,≤ 0
same,SPOT peptide array binding signal intensity,ScLsb3,1330
same,SPOT peptide array binding signal intensity,ScLsb4,5
same,SPOT peptide array binding signal intensity,ScMyo3,≤ 0
same,SPOT peptide array binding signal intensity,ScMyo5,≤ 0
same,SPOT peptide array binding signal intensity,ScNbp2,62
same,SPOT peptide array binding signal intensity,ScPex13,224
same,SPOT peptide array binding signal intensity,ScRvs167,3.33
same,SPOT peptide array binding signal intensity,ScSho1,764
same,SPOT peptide array binding signal intensity,ScSla1-D1-D2,13.5
same,SPOT peptide array binding signal intensity,ScSla1-D3,1.75
same,SPOT peptide array binding signal intensity,SpAbp1-D1,386
same,SPOT peptide array binding signal intensity,SpBbc1,≤ 0
same,SPOT peptide array binding signal intensity,SpBzz1-D1,403
same,SPOT peptide array binding signal intensity,SpBzz1-D2,0.75
same,SPOT peptide array binding signal intensity,SpCyk3,2
same,SPOT peptide array binding signal intensity,SpHof1,35
same,SPOT peptide array binding signal intensity,SpHof1-2,293
same,SPOT peptide array binding signal intensity,SpHof1-3,136
same,SPOT peptide array binding signal intensity,SpHse1,416
same,SPOT peptide array binding signal intensity,SpLsb1,≤ 0
same,SPOT peptide array binding signal intensity,SpLsb4,357
same,SPOT peptide array binding signal intensity,SpMyo1,5.5
same,SPOT peptide array binding signal intensity,SpNbp2,61
same,SPOT peptide array binding signal intensity,SpPex13,5
same,SPOT peptide array binding signal intensity,SpRvs167,302
same,SPOT peptide array binding signal intensity,SpSla1-D1-D2,7
same,SPOT peptide array binding signal intensity,SpSla1-D3,≤ 0
